Hits are enriched below; roughly 2.2% of the tested compounds scored in any of these assays.
TrxR1 inh: blocks rat thioredoxin reductase 1; recombinant rTrxR1, NADPH fluorescence consumption, selenite substrate; AID 588453; 390,000 tested, 1% active; O89049; Potency, µM (titrated, usually from 114 µM), inactives show at the top dose activity change, negative = inhibition, most hits filed as inhibitors; further: potency means the concentration at half of the fitted maximal effect; on the % scale 0 is the no-effect control and ±100 the full control effect; nearly all actives have a fitted effect of over 65% in size
Target sequence (O89049 whole entry, looked up): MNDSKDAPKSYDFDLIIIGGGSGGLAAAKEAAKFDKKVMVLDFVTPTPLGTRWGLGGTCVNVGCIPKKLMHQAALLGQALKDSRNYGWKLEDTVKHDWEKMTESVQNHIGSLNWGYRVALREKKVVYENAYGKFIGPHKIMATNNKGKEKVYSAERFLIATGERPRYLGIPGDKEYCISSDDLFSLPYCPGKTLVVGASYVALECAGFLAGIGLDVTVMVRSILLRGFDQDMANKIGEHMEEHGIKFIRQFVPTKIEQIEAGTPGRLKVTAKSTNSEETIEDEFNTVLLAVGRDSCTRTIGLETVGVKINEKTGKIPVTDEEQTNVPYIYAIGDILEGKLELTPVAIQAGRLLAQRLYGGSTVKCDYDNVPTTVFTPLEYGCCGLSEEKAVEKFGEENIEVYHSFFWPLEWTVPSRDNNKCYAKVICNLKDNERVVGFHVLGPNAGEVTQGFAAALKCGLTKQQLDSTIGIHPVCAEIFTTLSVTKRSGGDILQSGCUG
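Rat TrxR1 (90 nM in the dispensed reagent) was pre-reduced with 400 uM NADPH for 5 min at room temperature, then incubated with compound for 15 min. After 400 uM selenite was added, NADPH fluorescence (Ex 340/Em 450 nm) was followed for 8 min.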
mIDH1 inhibitor: inhibitors of human mutant IDH1 R132H; IDH1-R132H enzyme, NADPH consumption, diaphorase/resazurin fluorescence; Potency, µM (doses to about 76.6 µM), without a hit: at the highest dose activity change, negative = inhibition, usual class: inhibitors; 390,000 tested, 0.093% active; AID 602179; further: potency means the concentration at half of the fitted maximal effect; on the % scale 0 is the no-effect control and ±100 the full control effect; nearly all actives have a fitted effect of over 65% in size
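IDH1-R132H (0.5 ug/mL dispensed) in pH 7.5 Tris buffer was preincubated 30 min with compound, then given a substrate mix of 0.016 mM NADPH and 2 mM alpha-KG for 80 min at room temperature; remaining NADPH was read by diaphorase/resazurin fluorescence.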
TrxR1 substrate: rat thioredoxin reductase 1 substrate activity | O89049 | purified TrxR1 substrate turnover, NADPH consumption readout | Potency, µM (series often up to 114 µM), inactives show at the highest dose activity change, negative = substrate turnover | 390,000 tested, 0.01% active | AID 588456; further: potency means the concentration at half of the fitted maximal effect; on the % scale 0 is the no-effect control and ±100 the full control effect; nearly all actives have a fitted effect of over 50% in size
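Rat TrxR1, dispensed at 90 nM, was prereduced with 400 uM NADPH (final) for 5 min at ~22 deg C, then incubated with compound 15 min before 400 uM selenite. A first-read NADPH fluorescence drop versus no-compound background flagged substrates.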
BRCA1 expr act: increases BRCA1 expression | MCF7-BRCA1-FFLuc reporter, luminescence, 48 h; response scale: scaled: vehicle 0%, 10 µM genistein 100% | Potency, µM (doses to about 46.1 µM), for inactives: at the highest dose activation, most hits filed as activators | 380,000 tested, 1.1% active | AID 624202; further: potency means the concentration at half of the fitted maximal effect; nearly all actives have a fitted effect of over 80% in size
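48 h compound treatment of MCF7-BRCA1-FFLuc cells (phenol-red free MEM, 37 °C), then 15 min with luciferase substrate and luminescence imaging.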
IL2 activator: IL-2 activation | 360,000 tested, 0.065% active | IL-2 activation reporter assay, cell-based qHTS; stimulated with anti-CD3/CD4/CD28 beads; in transgenic mouse T cells | activation, % (series mostly up to about 46 µM); in the data active means activation above about 50%; inconclusive means mostly about 30% to 49%; further: 0% is about no effect
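Unstimulated transgenic mouse T cells preincubated 60 min with compound, then stimulated with anti-CD3/anti-CD4-coated beads plus anti-CD28 for 18 h at 37 degrees C. IL-2 response read as EGFP and DsRed fluorescence by plate cytometry.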
Giardia kill: kills Giardia lamblia; Giardia lamblia trophozoite viability; activity change, % at 7.66 µM, hits read low; 340,000 tested, 0.15% active; in the data active means activity change below about -80%; inconclusive means between about -30% and that limit;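 further: parasites exposed to compound for two days anaerobically before the ATP read; on the % scale 0 is the no-effect control and ±100 the full control effect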
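Each well holds 100 Giardia trophozoites and compound. After two days (48 hrs) at 37 deg C in anaerobic conditions, ATP is quantified by luminescence.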
An asterisk follows results filed as active; ? = inconclusive; . = not tested or not shown; [ ] = another dose, or the depositor's remark. Unless noted, the call rests on the fitted dose curve; in most records, active means well fitted curve in the direction sought with a large enough effect; inconclusive means small, poorly fitted or top-dose-only effect, or another doubt; inactive means no such curve, though single readings can be large; an effect the other way counts as inactive or inconclusive.

SMILES | TrxR1 inh | mIDH1 inhibitor | TrxR1 substrate | BRCA1 expr act | IL2 activator | Giardia kill
CC(=O)c1ccc(NC(=S)NCCc2cccc(Cl)c2)cc1 | -16.5% | 0.0% | 1.0% | 3.16µM* | -0.4 | -4.7
O=C(CSC1=NS(=O)(=O)c2ccccc21)Nc1ccccc1 | 7.94µM* | 13.5% | 6.0%[57.1 µM] | -1.8% | -2.0 | 7.2
COc1ccc(-c2nc3nc(C)cc(Nc4ccc(C(C)=O)cc4)n3n2)cc1 | 15.8% | -6.0% | 4.1% | -29.3% | . | .
CCCOC(=O)N1CCN(/[N+]([O-])=N/Oc2ccc([N+](=O)[O-])cc2[N+](=O)[O-])CC1 | 11.2µM* | . | -11.0% | . | . | -8.9
Cc1cccc(N2CCN(C(=O)C3CCN(S(=O)(=O)c4c(C)noc4/C=C/c4ccccc4F)CC3)CC2C)c1 (configuration not stated) | 25.4%[57.1 µM] | -5.6% | 5.1%[57.1 µM] | . | . | .
COc1cc(C)c(NC(C)C(=O)c2c(C)[nH]c3ccccc23)cc1OC (configuration not stated) | -22.3% | . | -7.8% | 0.0% | . | .
COc1ccc(/C=C/C(=O)Nc2nc3n(n2)C(c2ccc(F)cc2)C=C(c2ccccc2)N3)cc1 (configuration not stated) | -1.6% | 0.0% | -8.9% | . | . | .
CCCCCC1CCNCC1 | 13.2% | . | 11.4% | . | . | .
CCN1CCc2nc(NC(=O)Cc3ccc4c(c3)OCCO4)sc2C1 | -11.3% | -2.0% | -4.8% | 6.9% | 1.7 | -4.8
CCOC(=O)N1CCN([N+]([O-])=NOc2cc(O/N=[N+](\[O-])N(C)C)c([N+](=O)[O-])cc2[N+](=O)[O-])CC1 | 28.2µM* | . | -17.4% | . | . | ?
COC(=O)c1scc(-c2ccc(C)cc2)c1S(=O)(=O)N1CCN(c2ccc(F)cc2)CC1 | 8.8%[57.1 µM] | 18.9% | -4.8%[57.1 µM] | . | . | .
Cc1ccc(SC2=C(N(C)C)C(=O)c3ccccc3C2=O)cc1 | 7.94µM* | 22.9% | -5.8% | -56.0% | -0.3 | -8.4
CC(=O)c1ccc(Nc2ccc(-c3ccccc3C)nn2)cc1 | -32.4% | -7.4% | -20.3% | 6.31µM* | -2.1 | 3.8
C=C(/C=C/c1ccc(N(C)C)cc1)c1nc2ccccc2s1 | -19.2% | . | -8.7% | -23.0% | . | .
C/C(=N\NC(=O)C1CC1)c1ccc(C)c(C)c1 | 6.1% | 1.7% | 2.3% | 10µM* | -2.7 | 13.3
Cc1nc(C#N)c(N/N=C/c2cccc(Cl)c2)o1 | ? | 5.0% | -4.6% | 22.4µM* | -2.7 | ?
Cc1ccc(OCc2ccc([N+](=O)[O-])cc2)c([N+](=O)[O-])n1 | 8.8% | -4.1% | 4.4% | 5.01µM* | 0.2 | ?
CN(C)c1ccc(C(CNC(=O)c2ccccc2Cl)N2CCCC2)cc1 (configuration not stated) | 2.9%[57.1 µM] | -1.5% | 4.6%[57.1 µM] | . | . | .
Cc1ccc2c(c1)c1c(c(=O)n(-c3cccc(Cl)c3)c(=O)n1CC(=O)NCC1CCCO1)n2C (configuration not stated) | 9.1% | 9.3% | 20.8% | 4.5% | . | .
CCCn1nnc2ccccc2c1=O | 17.2% | 9.6% | 3.2% | 8.5% | -2.9 | -2.6
COc1ccc(C(=O)NC(=S)NCc2ccccc2)cc1 | 22.4µM* | 0.2% | -7.7% | 42.2% | -0.2 | -15.4
Cc1cc(C)c2c(CC(=O)N(Cc3ccccc3)C3CCS(=O)(=O)C3)coc2c1 (configuration not stated) | 7.0% | 16.8% | -9.2% | . | . | .
O=C(CCNc1ccc(F)c(Cl)c1)c1ccco1 | ? | 6.3% | 11.8% | 2.0% | -4.2 | 20.4
Cc1cc(OCC(=O)Nc2cccc(-c3nc4ccccc4o3)c2C)cc(C)c1Cl | 0.5% | . | -6.7% | -18.3% | . | .
CCOc1ccc(NC(=O)CSc2oc(-c3ccco3)nc2S(=O)(=O)c2ccc(Cl)cc2)cc1 | -27.2% | 8.2% | 55.3% | . | . | .
SMILES | TrxR1 inh | mIDH1 inhibitor | TrxR1 substrate | BRCA1 expr act | IL2 activator | Giardia kill
CSc1cccc(NS(=O)(=O)c2cn(C)cn2)c1 | 50.1µM* | 9.3% | -3.6% | -7.7% | -0.3 | ?
O=[N+]([O-])c1ccc(/C=C/c2ccnc3ccccc23)c([N+](=O)[O-])c1 | 4.6% | . | 3.5% | -25.2% | . | .
O=C(C1COc2ccccc2O1)N1CCN(c2ccc([N+](=O)[O-])cc2)CC1 (configuration not stated) | 1.41µM* | -8.5% | -2.5% | -3.3% | -0.7 | 18.6
O=C(Nc1ccc(Nc2ccccc2)cc1)c1ccccc1F | 18.6% | 0.0% | -3.2% | 1.12µM* | -0.9 | -3.6
CC(=O)Nc1ccc(C(=O)OCCCOC(=O)c2ccc(NC(C)=O)cc2)cc1 | 0.8% | 0.0% | -8.6% | 23.0% | -1.9 | -6.1
Cc1cc(C)c(S(=O)(=O)NCC(c2cccs2)S(=O)(=O)c2ccccc2)c(C)c1 (configuration not stated) | 2.51µM* | 13.5% | 5.5%[57.1 µM] | . | . | .
CCc1ccc(NC(=O)C(=O)NCC(c2cccnc2)N2CCOCC2)cc1 (configuration not stated) | 11.5% | 0.0% | -13.1% | . | . | .
O=C(NC1CC1)c1cccc(-c2cncc3nccn23)c1 | . | . | . | 5.3% | 1.0 | .
O=[N+]([O-])c1ccc(C2CN=C(Nc3ccccc3)S2)cc1 (configuration not stated) | 10.3% | -1.2% | 3.5% | 70.2% | 5.5 | -27.1
COc1ccc2c(c1)sc1nc(-c3ccccc3)cn12 | -0.2% | 17.7% | -6.7% | ? | -5.8 | -90.7*
CCc1cccc(NC(=O)C(NS(=O)(=O)c2ccc3nc(C)sc3c2)C(C)C)c1 (configuration not stated) | 6.2% | 4.7% | 0.2% | -2.2% | . | .
C=CC[C@H](c1ccc(F)cc1)N(CC(C)C)S(=O)(=O)C=C | -0.2% | . | -7.7% | . | . | .
COc1cc(-c2nnn(CC(=O)N3CCOCC3)n2)cc(OC)c1OC | -13.0% | 2.3% | -6.9% | -2.2% | 2.3 | 7.4
Cc1cc(C)c(NC(=O)COCc2cc(-c3cccs3)on2)c(C)c1 | -3.4% | -15.6% | -6.8% | . | . | .
Cc1cc(N2CCC(C)CC2)nc2ccc(NC(=O)Cc3ccccc3Br)cc12 | 21.0% | -15.7% | 38.2% | 4.3% | . | .
